Out of some 2,400 compounds screened, about 95 (4%) were called active.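 How the source made its calls: active means mean of duplicate membrane potential ratios lying over 3 SD above or below the buffer control mean, so actives fall on both sides; inactive means the rest.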 Only a sample is shown.
Assay: membrane potential effects in parental HEK293, counter-screen for CHT inhibitor project, cell-based, membrane potential dye (AID 493222);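 further: parental cells lack the transporter so any hit is non-specific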;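 on membrane potential ratio readout (active if shifted either direction beyond buffer ±3SD; no single direction): ratio is peak minus trough fluorescence over baseline after EC90 choline challenge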
Settings: choline response, at 10 µM; active = decrease or increase beyond buffer ±3SD

Compound	membrane potential ratio readout (active if shifted either direction beyond buffer ±3SD; no single direction)
COc1ccc(N2C(=O)CNC2=S)cc1	inactive
COc1ccc(C(=O)NC(=S)NNC(=O)CCc2ccccc2)cc1	inactive
Cc1ccc(SC(CC(=O)c2ccc(C(C)(C)C)cc2)C(=O)O)cc1 (configuration not stated)	inactive
Cn1c2ccccc2c(=O)c2c(O)cccc21	inactive
O=C(NCCCn1ccnc1)C(=O)c1cn(CC(=O)N2CCCCCC2)c2ccccc12	inactive
O=S(=O)(Nc1ccc(Cl)cn1)c1cnc(Cl)c(Br)c1	inactive
CC(C)CCn1c(CN(C)Cc2ccccc2)nc2c1c(=O)n(C)c(=O)n2C	inactive
CC(=O)OCCOCn1cnn2c(=O)c(Br)c(C)nc12	inactive
Cc1cccc(C)c1NC(=O)c1ccc(CN2CCc3ccccc3C2)cc1	inactive
CCCCCn1c(=O)c(C(=O)OCC)c(Cl)c2ccccc21	inactive
CCCCn1c(SCC(=O)NCC2CCCO2)nc2ccc(N3CCOCC3)cc2c1=O (configuration not stated)	inactive
CC1CCCC(NC(=O)c2cccc(N3CCCC3=O)c2)C1C (configuration not stated)	inactive
Cc1nn(CC(=O)NCC2CCCO2)c(=O)c2cc3ccccc3n12 (configuration not stated)	inactive
CCNC(=O)CC1C(=O)N(c2ccc(F)cc2)C(=O)N1CCc1sccc1C (configuration not stated)	inactive
O=C(Cn1ncc2c3ccccc3n(Cc3ccccc3)c2c1=O)NCCCN1CCOCC1	inactive
CCc1nc(C)cn1S(=O)(=O)c1cc([N+](=O)[O-])ccc1Cl	2.6 (active)
CCCCCn1c(=O)[nH]c2cc(C(=O)NCCCN3CCCCC3C)ccc2c1=O (configuration not stated)	inactive
O=C(O/N=C(/c1ccccc1)c1ccncc1)c1ccccc1[N+](=O)[O-]	inactive
C/C(=N/NC(=O)c1cc(Cl)ccc1O)C12CC3CC(CC(C3)C1)C2	inactive
CCCCOc1ccc(Cl)cc1CSc1nncn1N	inactive
O=C(Nc1ccccc1C(=O)NCCCn1ccnc1)c1ccc(Cl)cc1Cl	inactive

Compound	membrane potential ratio readout (active if shifted either direction beyond buffer ±3SD; no single direction)
O=C(Nc1ccn(Cc2ccccc2)n1)c1n[nH]c([N+](=O)[O-])c1Cl	inactive
CN(Cc1ccccc1)CC(O)COc1ccc(CNCc2cc3ccccc3s2)cc1 (configuration not stated)	inactive
CCC(C(=O)N1CCOCC1)n1c(C(=O)OC)cc2occc21 (configuration not stated)	inactive
COc1cc2ccccc2cc1C(=O)Nc1ccc(S(=O)(=O)Nc2cc(C)on2)cc1	inactive
Cc1ccc(C(=O)NC2CCCC(C)C2C)cc1S(=O)(=O)N1CCCCC1 (configuration not stated)	inactive
Cc1ccccc1-n1c(C)cc(/C=N/NC(=O)c2ccc(CN3CCOCC3)cc2)c1C	inactive
Cc1[nH]c2ccccc2c1C(=O)CN1CCCC(C)C1 (configuration not stated)	inactive
COCCNc1nc(-n2nc(C)cc2C)nc2sc3c(c12)CCCC3	inactive
COc1ccc(C(=O)NC(Cc2ccc(OC(=O)c3ccc(OC)cc3)cc2)C(=O)O)cc1 (configuration not stated)	inactive
CNCC(O)c1ccc(O)c(O)c1 (configuration not stated)	inactive
O=c1c2ccccc2nnn1CSc1nc2sc3c(c2c(=O)n1CC1CCCO1)CCC3 (configuration not stated)	inactive
CCN(Cc1ccccc1)S(=O)(=O)c1cc(C(=O)O)ccc1OC	inactive
CC(C(=O)NC1CCS(=O)(=O)C1)N1C(=O)/C(=C/c2ccc(Cl)cc2)SC1=S (configuration not stated)	inactive
Cc1cc(OC(C)C(=O)Nc2ccc(S(=O)(=O)Nc3onc(C)c3C)cc2)cc(C)c1Cl (configuration not stated)	inactive
CC(C)(C)C(=O)/C(C#N)=C/c1ccc(O)cc1	inactive
O=C(O)CC1=C(Nc2ccccc2)C(=O)N(c2ccccc2)C1c1ccc(Cl)cc1 (configuration not stated)	inactive
Cc1oc2c(F)c(F)c(F)c(F)c2c1S(=O)(=O)Nc1cccc(C(F)(F)F)c1	inactive
O=S(=O)(Cc1cc(Cl)nc(-c2cccnc2)n1)c1ccccc1	inactive
C/C(=N\NC(N)=S)c1cccnc1	inactive
O=[N+]([O-])c1ccccc1Nc1ccc(O)cc1	2.4 (active)
CCC(=O)Nc1nnc(S(=O)(=O)N(CC(C)C)c2ccccc2)s1	inactive

Compound	membrane potential ratio readout (active if shifted either direction beyond buffer ±3SD; no single direction)
O=C(C1CCN(S(=O)(=O)c2ccc(Br)s2)CC1)N1CCN(c2ccccc2)CC1	inactive
CCOc1ccccc1Nc1ccc2nonc2c1[N+](=O)[O-]	inactive
CC1CCN(C(=O)CN(c2ccc(Oc3ccccc3)cc2)S(C)(=O)=O)CC1	inactive
O=C(CCCN1C(=O)CSc2ncccc21)N1CCN(c2cccc(C(F)(F)F)c2)CC1	inactive
O=C(/C=C/c1cn(-c2ccccc2)nc1-c1ccc2c(c1)OCCO2)NCCCN1CCOCC1	inactive
CCC(C)c1ccc(NC(=S)NCc2ccccn2)cc1 (configuration not stated)	inactive
Cc1ccc(NNC(=O)c2cccs2)cc1Cl	inactive
CCn1c(SCCC(C)C)nnc1-c1c[nH]c2ccccc12	inactive
CCS(=O)(=O)C1=NSC2=NC(=O)/C(=C\c3ccc(OS(=O)(=O)c4ccccc4)cc3)C(=N)N21	inactive
COc1ccc(C(=O)NNC(=S)NC(=O)c2ccccc2)cc1	inactive
COc1ccc(OCC(=O)OCCN(C)C)cc1	inactive
O=C(O)c1ccc(/C=C2\SC(=S)N(NC(=O)c3ccc(Br)cc3)C2=O)cc1	inactive
CCOc1ccc(/C=C2\SC(=S)N(NC(=O)c3ccncc3)C2=O)cc1OC	inactive
CC(NC(=O)c1ccc(N2CCNCC2)c([N+](=O)[O-])c1)C12CC3CC(CC(C3)C1)C2 (configuration not stated)	inactive
FC(F)(F)c1cccc(NC(=S)Nc2cccc(Cl)c2)c1	inactive
CC1(C)SC2C(NC(=O)COc3ccccc3)C(=O)N2C1C(=O)O (configuration not stated)	inactive
O=C(O)c1ccc(N/N=C/c2cn(-c3ccccc3)nc2-c2cccs2)cc1	inactive
CCCn1c2ccccc2c2cnn(CC(=O)NCCCN3CCCCC3CC)c(=O)c21 (configuration not stated)	inactive
C/C(=N\Nc1nc2ccccc2[nH]1)c1cccs1	inactive
COc1cccc(-c2nn(-c3ccccc3)cc2/C=C(\C#N)C(=O)NCCCn2ccnc2)c1	inactive

Source: PubChem BioAssay AID493222 (Johns Hopkins Ion Channel Center, 2011)
